TROY NFkB inh: TROY signaling inhibition. Q293 LMP1-TROYcd NF-kB luciferase reporter, 4 h. inhibition, % at 10 µM. actives 0.98% (n = 360,000);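 active means compounds whose plate-normalised and pattern-corrected inhibition of the luciferase reporter signal at the single screening dose is 50% or more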
TWEAK-Fn14 inh: blocks TWEAK-Fn14 interaction in a reporter cell assay. inhibition, % at 10 µM. AID 1159606. TWEAK-stimulated Fn14 reporter cells, luciferase luminescence, 8 h. actives 2% (n = 360,000); in the data active means inhibition above about 50%
LGR2 antag: blocks bursicon-induced cAMP signaling via Drosophila LGR2; HEK293 LGR2, CRE-luciferase, bursicon-stimulated, 4 h; inhibition, % at 9.99 µM; AID 720647; actives 0.35% (n = 380,000);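 active means drop in luminescence signal, shown as inhibition above about 50% in the replicate tests, limit read from the data, passing the limit was not always enough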;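 further: agonist challenge used bursicon conditioned medium at about half maximal strength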
KKLEB tox: CF airway cell cytotoxicity counter-screen; KKLEB CF airway cells viability, ATPlite luminescence, overnight; hits give low values; cells stimulated with P. aeruginosa culture filtrate; activity change (cytotoxicity), % at 5 µM; actives 0.36% (n = 360,000); AID 602141;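 active means corrected activity change at or below -50% at 5 µM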
EWS-Fli inh: inhibitors of EWS/Fli oncoprotein transcriptional activity. A673 NR0B1-luciferase reporter, viability-normalised. inhibition, % at 12.6 µM. actives 0.67% (n = 350,000). AID 651661;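 active means mean inhibition of at least 50% after viability correction, with every replicate also passing that limit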;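 further: firefly luciferase signal divided by Alamar Blue viability fluorescence both relative to DMSO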
CF NFkB block: cystic fibrosis NF-kB activation inhibition; AID 588850; inhibition, % at 5 µM; actives 0.86% (n = 360,000); KKLEB NF-kB-GFP reporter, PAF-induced, GFP fluorescence overnight;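 active means at least 50% inhibition at 5 µM, scaled per plate between neutral and stimulator controls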;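 further: PAF is a Pseudomonas aeruginosa culture filtrate used as stimulus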
Hits are given with their value; i = inactive; ? = inconclusive; nt = no result given. Sampled rows, rich in hits. Any-hit rate of the full collection: about 2.6%.

SMILES	TROY NFkB inh	TWEAK-Fn14 inh	LGR2 antag	KKLEB tox	EWS-Fli inh	CF NFkB block
COc1ccc(C(=O)O/N=C(\N)Cc2ccc(Cl)cc2)cc1OC	i	72	nt	i	nt	i
O=[N+]([O-])c1ccc(O)c(/C=N/n2cnnc2)c1	i	i	i	i	nt	i
COc1cccc(-c2ccc([C@@H]3[C@@H](CO)N4C(=O)CN(C(=O)C5CC5)C[C@H]34)cc2)c1	nt	nt	i	nt	i	nt
CN1CCN(Cc2c(C(=O)N/N=C/c3cccc(Br)c3)nnn2-c2nonc2N)CC1	i	i	i	i	52	i
Nc1ccc(Oc2ccccc2F)nc1	i	i	i	i	i	i
C[C@@H]1CCCCO[C@@H](CN(C)Cc2ccc(C(=O)O)cc2)[C@@H](C)CN([C@@H](C)CO)C(=O)c2cc(NS(=O)(=O)c3ccccc3)ccc2O1	nt	nt	i	nt	i	nt
CC1CCc2c(sc(NC(=O)CSc3ncn[nH]3)c2C#N)C1 (stereo unspecified)	i	72	i	i	64	i
CN(C)CCCn1c(N)c(C#N)c2nc3ccccc3nc21	i	55	i	i	i	i
CC(C)NC(=O)N(C)C[C@H]1Oc2cc(-c3cncnc3)ccc2S(=O)(=O)N([C@H](C)CO)C[C@H]1C	nt	nt	i	nt	i	nt
COc1ccc(C(=O)O/N=C(\N)Cc2ccc(Cl)c(Cl)c2)cc1OC	i	92	nt	i	i	i
O=C(Nc1ccc(Cl)c(Cl)c1)Nc1ccc(Br)cc1F	i	i	i	-64	i	71
CC(C)NC(=O)N(C)C[C@@H]1Oc2cc(C#C[C@@H](C)O)ccc2S(=O)(=O)N([C@@H](C)CO)C[C@H]1C	nt	nt	i	nt	i	nt
COc1cccc(CN2CC3(CCN(CC4CC4)CC3)c3c([nH]c4cc(OC)ccc34)[C@H]2CO)c1	nt	nt	i	nt	i	nt
Cn1nc([N+](=O)[O-])nc1S(C)(=O)=O	i	54	i	i	i	70
CCn1c(O)c(/C=C2\C=NN=C2c2ccc(C)cc2)sc1=S	i	i	i	i	i	i
Cc1ccccc1C(=O)N1CCN(c2ccc(NC(=O)c3ccc4c(c3)OCCO4)cc2)CC1	i	73	?	i	i	i
Cc1cc(C(=O)COC(=O)c2cccc(NS(C)(=O)=O)c2)c(C)n1CC1CCCO1 (stereo unspecified)	76	92	i	i	i	i
COc1ccc(C2CC(=O)C(c3ccc([N+](=O)[O-])cc3)=CN2Cc2ccccc2)cc1 (stereo unspecified)	nt	nt	i	nt	i	nt
COc1cc(C(=O)Nc2nc(-c3ccc(C)cc3)cs2)ccc1OCC(=O)N1CCOCC1	57	i	i	i	nt	i
COc1ccc(-c2csc(NC(=O)c3ccc(OCC(=O)N4CCOCC4)c(OC)c3)n2)cc1	i	i	92	i	i	i
COc1ccccc1N1CCN(C(=O)c2cc3c(C)nc4ccccc4c3o2)CC1	51	i	i	i	i	i
CS(=O)(=O)N1CCCC(C(=O)NCCc2ccccc2)C1 (stereo unspecified)	i	69	nt	i	nt	i
C[C@@H]1CN([C@H](C)CO)C(=O)c2cc(NC(=O)NC3CCCCC3)ccc2O[C@@H]1CN(C)C	nt	nt	i	nt	i	nt
COc1cccc(C(=O)N[C@H](C(=O)N2CCC[C@H]2C(=O)NCCc2ccccc2Cl)C2CCCCC2)c1	nt	nt	i	nt	i	nt
COc1ccc(NC(=O)CN(C)C(=O)c2cc(-c3ccncc3)nc3ccccc23)cc1	i	i	i	i	nt	i
SMILES	TROY NFkB inh	TWEAK-Fn14 inh	LGR2 antag	KKLEB tox	EWS-Fli inh	CF NFkB block
COc1ccc(C(=O)c2sc(NC(C)C)nc2N)cc1OC	i	i	nt	i	nt	57.7
O=Nc1c(O)n(Cc2cccc(C(F)(F)F)c2)c2ccccc12	i	i	i	i	i	51
Cc1cc(C(=O)CSc2nc3ccccc3[nH]2)c(C)n1Cc1ccco1	80.9	91.6	i	i	nt	i
C[C@H](NC(=O)C[C@H]1C=C[C@@H](NC(=O)c2cccnc2)[C@@H](CO)O1)c1ccccc1	nt	nt	i	nt	i	nt
CCOc1ccc(CNC(=O)C2CCCN(S(=O)(=O)N3CCC(C)CC3)C2)cc1OC (stereo unspecified)	i	i	i	i	i	i
COc1ccc(C(=O)Nc2nc3cc4c(cc3s2)OCO4)c(OC)c1	i	i	i	-54	i	i
COC(=O)C[C@@H]1CC[C@H]2[C@@H](COc3ccc(NC(=O)c4cscn4)cc3C(=O)N2C)O1	nt	nt	i	nt	i	nt
NS(=O)(=O)c1ccc(Sc2ccccn2)c([N+](=O)[O-])c1	i	i	i	i	i	i
COc1ccc(S(=O)(=O)Nc2ccc3c(c2)C(=O)N([C@H](C)CO)C[C@@H](C)[C@@H](CN(C)C(=O)CCC(F)(F)F)OCCCC[C@H](C)O3)cc1	nt	nt	i	nt	i	nt
C=CCN1C(=O)/C(=C\C(C)=C\c2ccccc2)SC1=S	i	i	i	i	i	i
